SMILES strings stand for the structures. The campaign covered roughly 4,800 compounds. About 420 (8.8%) showed an effect of 50% or more. The sample as a whole holds a higher share of strong results than the screen did.

As usually defined, the % Inhibition is the drop in the measured response relative to a control, in per cent.

The experiment deals with Plasmodium falciparum. Put plainly: Confirmatory screen in NF54 nanoGlo assay, in single point, at 2uM, 72h. Type of experiment: functional, Erythrocyte. The following applies: timepoint 72 hour.
In the case of `COCCCN1CC(=O)N[C@@H]2CN(C(=O)CCc3cccnc3)CC[C@@H]2OCc2cccc(c2)Oc2cc(ccc2OC)C1`, the “% Inhibition” value is listed as 14%. As for `Cc1cccc(C(=O)N[C@H]2CCN(c3ccccc3)C2=O)c1`, the figure is 13%; as for `O=C(O)C1Cc2c([nH]c3ccccc23)C(/C=C/c2ccccc2)N1` (stereo not drawn), -1%; as for `O=S(=O)(Cc1ccccc1)Nc1nnc[nH]1`, -1%. On to `Cc1cccc2ncnc(N(C)[C@@H](C)Cc3ccc(O)cc3)c12`, for which the “% Inhibition” value was 79%. As for `Cc1nn(C)c(NC(=O)Nc2cccc(Cl)c2)c1C1=CCCCC1`, the figure is -5%. As for `COc1c(Br)cc(Br)cc1C(N)=O`, the figure is -5%; as for `CCOc1ccc(Nc2c3ccccc3nc3ccccc23)cc1`, 86%; as for `C#CCN1C(=O)N[C@@](CC)(C(C)C)C1=O`, 10%. With `COC(c1ccc(-c2ccc(OC3CC3)cc2)cc1)C(C)N` (stereo not drawn) the figure was -3%.

As for `Cc1nn(-c2nc3ccccc3[nH]2)c2c1[C@@H](c1cccnc1)CC(=O)N2`, the “% Inhibition” value amounted to 79%. With `CCOc1ccc(C2c3[nH]c4ccccc4c3C[C@H]3C(=O)N(C4CCN(Cc5ccccc5)CC4)CC(=O)N23)cc1OC` (stereo partly drawn) the figure was 80%; with `CC(C)c1cc(CN(Cc2cc(C(C)C)c(O)c(C(C)C)c2)C2CCCCC2)cc(C(C)C)c1O`, 96%. As for `Cc1cc(-n2nnc3ccccc32)nc(C)n1`, the figure is 4%. `CC(=O)c1cccc(NC(=O)Cc2c(C)nc3nc(C4CCCCC4)nn3c2C)c1`: the “% Inhibition” value is recorded as 5%. As for `O=C(c1cc(-c2ccccc2)n[nH]1)N1CCC(N2CCc3sccc3C2)CC1`, the figure is 21%; as for `COc1ccc(C2=NN(C(C#N)c3cccc(OC)c3O)C(c3ccccc3)C2)cc1` (stereo not drawn), 4%. As for `CCOc1nc(C)nc2cc(-c3ccccc3)n(Cc3ccccc3)c12`, the “% Inhibition” value amounted to 0%. As to `CCc1nnc2ccc(S(=O)(=O)Nc3ccc(Cl)cc3)cn12`, the “% Inhibition” value was 8%. As to `CCCn1nccc1C(=O)NCCCn1ncc2c(C)cccc21`, the “% Inhibition” value is given as -2%. As to `COC(=O)[C@@H](NC(=O)NC1CCCCC1)C(C)(C)C`, the “% Inhibition” value is -2%. As for `CN(Cc1ccc(F)cc1Cl)[C@H]1CCc2nnc(C3CCOCC3)n2CC1`, the figure is -13%; as for `Cc1cc(N2CC(OCc3ccccc3)C2)nc(Nc2cccc(O)c2)n1`, 96%.

Regarding `c1cc(-c2noc(C3CC3)n2)nc(N2CCNCC2)n1`, the “% Inhibition” value is recorded as -12%. With `Cc1cnc(C(=O)N2CCC[C@H]2c2nc(C3CCOCC3)no2)cn1` the figure was 0%; with `Cc1cc(CN(C)c2cc(C3CC3)nc(N(C)Cc3cc(C)on3)n2)no1`, -13%; with `Cc1noc(C)c1CC(=O)Nc1cccc(-c2nnco2)c1`, 3%. Turning to `COc1ccc(NC(=O)C2=NN(CC(=O)Nc3cccc(OC)c3)C(=O)CC2)cc1`, the “% Inhibition” value was -12%. With `CN(C)Cc1ccc(O)c(CCc2ccccc2)n1` the figure was 29%; with `Cc1cccc(N2CCN(C(=O)c3ccc4c(c3)C(=O)N(c3cc(C)on3)C4=O)C[C@@H]2C)c1`, -3%. As for `Cc1ccc(S(=O)(=O)N2CCN(C(=O)c3cc(C4CC4)nc4c3c(C)nn4C(C)C)CC2)cc1`, the figure is -1%; as for `O=C([C@H]1CC(=O)N(c2ccc(F)c(Cl)c2)C1)N1CCN(C(c2ccccc2)c2ccccc2)CC1`, -3%; as for `Fc1ccc(Nc2nc3c(s2)CCCC3)cc1`, -17%.

Regarding `O=C(N[C@@H](Cn1nccn1)c1ccccc1)c1cc(Br)ccc1Cl`, the “% Inhibition” value is 65%. For `Cc1ccc(C(=O)N2CCC(N3C(=O)[C@H]4CCCN4C3=O)CC2)cc1`, the “% Inhibition” value is given as -9%. As for `CC1CCC(c2noc([C@H]3CCO[C@@H]3c3cncc(Br)c3)n2)CC1` (stereo partly drawn), the figure is 52%.

For `Oc1cccc(CN[C@H]2CCCc3occc32)c1Cl`, the “% Inhibition” value was determined as 71%.

Regarding `Cc1ccc2nc(C3CC3)cc(C(=O)N3C[C@@H](O)C[C@H]3CO)c2c1`, the “% Inhibition” value turned out to be -4%.

Consider `Cc1c(N=C2NC3(CCCCC3)Cc3ccccc32)c(=O)n(C)n1-c1ccccc1`, for which the “% Inhibition” value is reported as -1%. In the case of `COc1ccc(C(=O)N2CC[C@H](CC(=O)N3CCOCC3)C2)cc1`, the “% Inhibition” value was -9%. As for `CC(C)c1ccc(Oc2cnn(-c3cccc(Cl)c3)c(=O)c2Nc2cccc(C(=O)NC3CC3)c2)cc1`, the figure is 48%. As for `O=C(c1cc(-c2ccncc2)on1)N1CCOC2(CCCCCC2)C1`, the figure is -6%; as for `CNC(=O)c1cc(Br)cnc1NC`, 3%; as for `CCNc1nc(C)cc(Nc2ccc(NC(=O)c3cc(C)ccc3C)cc2)n1`, 98%.

For `O=C(C[C@H]1CCN(C(=O)c2ccc(F)cc2)C1)NC1CC1`, the “% Inhibition” value was -11%. With `CC[C@H]1CN2C=NC(N3CCN(C(=O)Nc4cc(F)cc(F)c4)CC3)=CC2=N1` the figure was 35%; with `Cc1cccc(NS(=O)(=O)c2cc(C(=O)NCc3ccc4c(c3)OCO4)ccc2Cl)c1C`, 5%; with `O=C(NC[C@H](O)c1ccc(Cl)s1)c1ccsc1`, 1%. Regarding `CN(C(=O)C(C)(C)Nc1ncc(C(F)(F)F)cc1Cl)c1ccc(Cl)cc1`, the “% Inhibition” value is recorded as 35%. With `O=C(CCn1nc(-c2ccc(Br)cc2)ccc1=O)NCc1ccc2c(c1)OCO2` the figure was -4%; with `COCc1cc(C(=O)N[C@H](c2ccccc2)C2CCOCC2)no1`, 0%; with `Clc1cccc(N2CCN(Cc3nc(-c4ccco4)no3)CC2)c1`, -6%. As for `CC1CN(S(=O)(=O)CC2CCOC2)c2ccc(F)cc2O1` (stereo not drawn), the figure is -2%; as for `Cc1oc2ncn(CCN3CCCC3)c(=O)c2c1C(=O)Nc1ccc(C#N)cc1`, 34%; as for `COc1ccc2cccc(NC(=O)c3cc(-c4cc(OC)c(OC)c(OC)c4)n[nH]3)c2n1`, 64%. In the case of `Brc1ccc2sncc2c1`, the “% Inhibition” value amounted to -3%.

`Cc1ccc(CN2CCN(CC(=O)NC3CCCCC3C)C2=O)cc1` (stereo not drawn): the “% Inhibition” value is recorded as -10%. As for `COc1ccc2c(NC(=O)Cc3c(C)noc3C)n[nH]c2c1`, the figure is 0%; as for `CCc1nc2cc(-c3noc(Cc4ccc(Cl)cc4)n3)ccc2o1`, -5%; as for `CCn1cc(Cl)c(C(=O)N2CCN(C(=O)c3ccco3)CC2)n1`, -11%. With `COc1ccc(Nc2nnc(-c3ccc(NC(=O)C(=O)NCCCn4ccnc4)cc3)s2)cc1` the figure was 56%. With `CCOc1cc(N2CCOCC2)c(OCC)cc1NC(=O)c1ccc(C)c(NC(=O)c2ccco2)c1` the figure was 22%; with `COc1ccc(OCC(=O)Nc2ccc(N3CCn4c(nc5ccccc54)C3)cc2Cl)cc1`, -8%; with `CCc1nnc(NC(=O)C2CC2c2ccccc2)s1` (stereo not drawn), -3%.

`Cc1nccc(NC(=O)C2CCC(F)(F)CC2)c1Cl`: the “% Inhibition” value came to -4%.

`CC12CN(S(=O)(=O)c3ccc4c(c3)OCCO4)C3(C(=O)OCc4ccccc4)CC1CCC23C` (stereo not drawn): the “% Inhibition” value stood at 59%. With `CC(C)c1nc(C(=O)Nc2[nH]c(=O)ncc2F)cs1` the figure was 92%; with `O=C(Cn1cnc2cc3c(cc21)OCCCO3)N1CCc2ccccc21`, 0%; with `Cc1ccc(-n2nc(C)cc2NC(=O)CN2CCCN(c3ccc(C(F)(F)F)cn3)CC2)cc1`, 6%. As for `Cc1cc(C(=O)Nc2ccc(Br)c(C)n2)no1`, the figure is -12%; as for `Cc1nc[nH]c1CN1CCN(C(=O)CCC(C)C)[C@H]2CS(=O)(=O)C[C@H]21`, 0%. `O=C(C[C@H]1CCN(C(=O)c2cc(F)ccc2F)C1)NC1CC1`: the “% Inhibition” value turned out to be -2%. For `CC(C)C(NC(=O)COc1ccccc1)C(=O)NCC(c1ccccc1Cl)c1c[nH]c2ccccc12` (stereo not drawn), the “% Inhibition” value stood at 69%. With `Cc1oc(-c2ccn[nH]2)cc1S(=O)(=O)Nc1ccc(F)c(Cl)c1` the figure was 40%; with `Cc1ccc(Cl)c(OCn2ccc(C(=O)Nc3ccc(Br)cn3)n2)c1`, -16%; with `CN(C)c1nc(N)cc(-c2cccc3cccnc23)n1`, 44%. With `O=C(Nc1ccc(N2CCn3c(nc4ccccc43)C2)cc1)c1ccc(F)cc1` the figure was 9%. With `CCc1cc(=O)[nH]c(-n2nc(C3CC3)cc2NC(=O)C2CCCCC2)n1` the figure was 88%; with `COc1ccc(S(=O)(=O)N2CCN(Cc3noc(CCC(=O)N(C)Cc4ccccc4)n3)CC2)cc1`, -6%; with `COc1cccc(CCC(=O)N2CCN3CCC2C3)c1F` (stereo not drawn), -15%.

Take `COCCCn1c(NS(=O)(=O)c2ccc3ccccc3c2)c(S(=O)(=O)c2ccc(C)cc2)c2nc3ccccc3nc21`: the “% Inhibition” value amounted to 56%.

With `Cc1nc2sc(C(=O)Nc3ccc4ccccc4c3)c(N)c2c(C)c1C`, the “% Inhibition” value is given as 2%. As for `CCCC[C@H](Oc1ccc(C(C)(C)CC)cc1C(C)(C)CC)C(=O)Nc1ccc(NC(=O)C(F)(F)C(F)(F)C(F)(F)F)c(O)c1`, the figure is 30%; as for `Cc1cccn(Cc2nnnn2C2CC2)c1=O`, 3%.

For `CCC(=O)N(CCN(C)C)Cc1c(-c2ccccc2)noc1N1CCCCC1`, the “% Inhibition” value is on record as 10%. As for `COc1cccc(CNC(=O)CCC(=O)N(c2ccccc2)c2ccccc2)c1`, the figure is 7%; as for `COc1ccc(-c2noc(Cn3c(=O)c4ccccc4n(CC(=O)Nc4cc(Cl)ccc4C)c3=O)n2)cc1`, -3%; as for `O=C(NC1=NN2C(=NC(c3ccc(Cl)cc3)=C[C@H]2c2ccc(F)cc2)N1)c1ccc(Cl)cc1`, 32%. With `COc1ccc(N2CCN(Cc3c(O)nc(O)c(C#N)c3C)CC2)cc1` the figure was -3%; with `CCC[C@H]1C(=O)NCCN1C(=O)c1cnn(CC2CCOCC2)c1C`, 8%. With `CCc1ccc(/C=C/c2c[nH]c3ccccc23)[n+](CC)c1` the figure was 89%; with `CC(C)n1nccc1NC(=O)c1c[nH]c2ccc(F)cc2c1=O`, -1%; with `COc1cc(=O)[nH]cc1Br`, -3%.

As for `COc1ccc(Oc2c(CN(CC3CC3)C(=O)c3ccccc3)c(-c3ccccc3)nn2C)cc1`, the “% Inhibition” value is 2%. On to `COc1cccc(NC(=O)c2ccccc2C(=O)OCCN2CCOCC2)c1`, for which the “% Inhibition” value is recorded as -2%. As for `O=C(O)c1cc2c(cc1C(=O)Nc1ccc(Cl)cc1)=[O+]c1ccccc1-c1ccccc1[O+]=2`, the figure is -17%; as for `N[C@H]1C[C@@H](c2cc(N3CCN(C4CCCCC4)CC3)nc(N3CCCC3)n2)C1`, 44%; as for `CC(C)(C)OCCON=C(N)c1cccs1`, 10%.

As for `COc1ccc(CN(Cc2ccncc2)CC2CCN(C3CCN(C)CC3)CC2)c(F)c1`, the “% Inhibition” value is listed as 85%. With `C[C@H]1CCCN(S(=O)(=O)NCC(=O)Nc2ccccn2)C1` the figure was -15%; with `Cc1nnc(O)c(CNC(=O)COC2CCCC(C)C2)c1C` (stereo not drawn), -7%; with `Cn1nnnc1NC/C=C/c1ccccc1`, -4%.

Regarding `O=C1NCCC[C@@H]1NS(=O)(=O)N1CCc2ccccc2C1`, the “% Inhibition” value came out at 0%. As for `O=C(C[C@H]1CCN(C(=O)Nc2ccccc2)C1)NC1CC1`, the figure is -6%; as for `CC1CN(C(=O)COc2ccc3oc4ccccc4c3c2)CC(C)O1` (stereo not drawn), -3%; as for `O=C(OCC(=O)N1CCN(Cc2ccccc2)CC1)c1nccc2ccccc12`, 1%. With `COc1nc(N2[C@@H]3CC[C@H]2C[C@@H](OC)C3)ncc1F` the figure was 62%; with `OC(CNC1CCCNc2ccccc21)c1ccc(Cl)s1` (stereo not drawn), 58%.

Values taken from ChEMBL document CHEMBL4888484, “Replenishing the malaria drug discovery pipeline: Screening and hit evaluation of the MMV Hit Generation Library 1 (HGL1) against asexual blood stage Plasmodium falciparum ,using a nano luciferase reporter read-out” (2022).
